Bioassay records deposited in PubChem by National Center for Advancing Translational Sciences (NCATS).
G9a block: G9a (human) methyltransferase inhibition; Q96KQ7; G9a H3K9 monomethylation, AlphaScreen, 2 h; Potency, µM (highest dose often 102 µM), hits mostly inhibitors; 350,000 compounds, 8.8% hits; AID 504332; also: nearly all actives have a fitted effect of over 75% in size
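Quantitative HTS format: methyltransferase activity on a biotin-tagged H3K9 peptide is measured by AlphaScreen, using a rabbit anti-monomethyl-H3K9 antibody with streptavidin donor and anti-IgG acceptor beads. Final levels are 20 nM enzyme, 500 nM peptide, 20 uM SAM; 2 h RT.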
Sfp PPTase inh: inhibitors of Bacillus subtilis Sfp phosphopantetheinyl transferase. Q9F4F7. Biochemical Sfp PPTase activity, qHTS. Potency, µM, hits mostly inhibitors. 310,000 compounds, 3.5% hits;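 also: the enzyme is Sfp with the accession as filed and its product quenches rhodamine fluorescence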
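Step 1, compound plus 15 nM Sfp-PPTase, 15 min, room temperature. Step 2, add rhodamine-CoA (5 uM) and BHQ-2-YbbR (12.5 uM). Step 3, read 525/598 nm fluorescence at 0 and 30 min.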
L3MBTL1 inh: L3MBTL1 (human) inhibition | Q9Y468 | AlphaScreen L3MBTL1–H3K9me1 peptide binding | Potency, µM (doses to about 57.1 µM), most hits filed as inhibitors | 230,000 compounds, 0.66% hits; also: nearly all actives have a fitted effect of over 60% in size
Target sequence (Q9Y468 whole entry, looked up): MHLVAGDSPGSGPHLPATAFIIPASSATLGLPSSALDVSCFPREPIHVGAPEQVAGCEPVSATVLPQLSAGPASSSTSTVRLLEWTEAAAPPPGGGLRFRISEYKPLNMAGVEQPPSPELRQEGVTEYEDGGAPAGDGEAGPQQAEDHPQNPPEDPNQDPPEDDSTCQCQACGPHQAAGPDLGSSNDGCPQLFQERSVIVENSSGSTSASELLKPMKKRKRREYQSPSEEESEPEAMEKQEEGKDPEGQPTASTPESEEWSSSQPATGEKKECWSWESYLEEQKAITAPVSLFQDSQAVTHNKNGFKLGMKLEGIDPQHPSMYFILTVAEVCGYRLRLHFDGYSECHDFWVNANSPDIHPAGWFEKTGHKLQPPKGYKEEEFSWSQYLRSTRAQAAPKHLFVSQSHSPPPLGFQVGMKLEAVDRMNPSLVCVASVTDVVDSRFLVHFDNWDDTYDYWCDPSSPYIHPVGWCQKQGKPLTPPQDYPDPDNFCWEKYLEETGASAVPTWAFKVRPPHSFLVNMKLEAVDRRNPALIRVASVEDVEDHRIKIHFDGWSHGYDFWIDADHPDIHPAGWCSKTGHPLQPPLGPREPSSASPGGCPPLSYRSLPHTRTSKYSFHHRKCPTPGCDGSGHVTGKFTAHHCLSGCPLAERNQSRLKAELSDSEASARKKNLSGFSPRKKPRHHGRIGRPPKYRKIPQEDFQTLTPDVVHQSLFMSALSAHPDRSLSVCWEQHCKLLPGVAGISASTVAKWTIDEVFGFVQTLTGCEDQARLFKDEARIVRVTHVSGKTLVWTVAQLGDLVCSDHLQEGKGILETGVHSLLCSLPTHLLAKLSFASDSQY
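L3MBTL1 (50 nM) pre-complexed 30 min with biotinylated H3(1-15)K9me1 peptide (75 nM), then compounds added for 30 min at room temperature; AlphaScreen streptavidin donor/nickel chelate acceptor beads (10 ug/mL final) read after 30 min dark incubation.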
JMJD2A Tudor inh: JMJD2A Tudor domain (human) inhibition; O75164; AlphaScreen JMJD2A-Tudor / H3K4me3 peptide binding; Potency, µM (doses to about 114 µM), hits mostly inhibitors; 390,000 compounds, 4.4% hits; AID 504339; also: nearly all actives have a fitted effect of over 50% in size
HP1b chromo inh: inhibitors of HP1-beta chromodomain binding to methylated histone tails | 390,000 compounds, 0.56% hits | AID 540317 | AlphaScreen HP1-beta / biotin-H3K9me3 peptide binding | Potency, µM (series often up to 114 µM), hits mostly inhibitors; also: nearly all actives have a fitted effect of over 70% in size
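Compound inhibition of the preformed complex between 50 nM HP1-beta and 50 nM biotinylated H3K9me3 peptide was read by AlphaScreen. Buffer was PBS pH 7.4 with 0.01% Tween-20. Incubations ran 30 min at room temperature, with 10 ug/mL donor/acceptor beads.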
BAZ2B block: blocks human BAZ2B. AID 504333. 360,000 compounds, 4.4% hits. AlphaScreen BAZ2B-H3K14Ac peptide displacement. Q9UIF8. Potency, µM (doses to about 114 µM), usual class: inhibitors; also: nearly all actives have a fitted effect of over 60% in size
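AlphaScreen displacement: compounds (up to 110uM) incubated 30 min at room temperature with a preformed 50 nM BAZ2B/50 nM biotinylated H3K14Ac peptide complex in PBS pH 7.4 with Tween-20. Donor and acceptor beads at 10 ug/mL final added, 20 min light-protected before reading.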
A number is an active result; . = inactive; ? = inconclusive; / = no result given; [ ] = dose if it differs, or a comment. Rows were chosen to be rich in hits. Some 12% of all compounds tested hit in one or more screens of this group. Calls follow the shape of the dose curve; as a rule, active = well fitted curve in the direction sought with a large enough effect; inconclusive = small, poorly fitted or top-dose-only effect, or another doubt; inactive = no such curve, though single readings can be large; an effect the other way counts as inactive or inconclusive.

SMILES | G9a block | Sfp PPTase inh | L3MBTL1 inh | JMJD2A Tudor inh | HP1b chromo inh | BAZ2B block
OC(COc1cccc2ccccc12)CN1CCN(c2ccc(Cl)cc2)CC1 (stereo not drawn) | 45µM | . | / | ? | . | ?
COc1ccc(CCC(=O)NC2CC(=O)N(c3ccc(OC)cc3)C2)cc1 (stereo not drawn) | . | / | / | . | . | .
CCCN(CC(=O)Nc1ccccc1OC)C(=O)c1cccc(S(=O)(=O)Nc2ccc(OC)cc2)c1 | . | / | . | . | . | .
CCS(=O)(=O)N1Cc2ccccc2CC1C(=O)NC(C)C12CC3CC(CC(C3)C1)C2 (stereo not drawn) | 14.1µM | . | / | . | . | .
CCCCN1C(=O)C(O)=C(C(C)=O)C1c1ccccc1 (stereo not drawn) | 50µM | . | / | . | . | ?
CCc1cnc2c(c1SCC(=O)Nc1ccc(C(=O)OC)cc1)c(=O)n(C)c(=O)n2C | . | / | / | . | . | .
O=[N+]([O-])c1ccc(NN=Cc2cccc3ccccc23)nc1 | / | / | / | . | . | /
CC1=NOC(=O)/C1=C\c1ccc(-c2ccc(Br)cc2)o1 | 5µM | 45µM | / | ? | . | 11µM
Cc1ccc(OCC(=O)N(Cc2ccco2)Cc2ccco2)cc1C | ? | / | / | ? | . | .
CCOC(=O)c1ccc(NC(=O)CCc2nc(-c3ccc(C)cc3)no2)cc1 | .[12.7 µM] | ? | . | . | . | .
CCCCOc1ccc(C2C(C(=O)c3ccc(C)o3)=C(O)C(=O)N2Cc2ccco2)cc1 (stereo not drawn) | ? | . | / | / | / | ?
CCN(Cc1ccccc1)S(=O)(=O)c1c(C)[nH]c(C)c1C(=O)N1CCCCC1 | . | . | / | . | . | .
CCOC(=O)c1c(C)[nH]c(N=Nc2ccccc2C)c1C | 16µM | . | / | 25µM | . | 32µM
CC(=O)NCC(=O)NC1CC(C)(C)Cc2c1cnn2-c1ccccc1 (stereo not drawn) | / | . | . | . | . | .
O=C(CCNC(=O)c1ccc(Br)cc1)Nc1ccccc1N1CCCCC1 | 56µM | / | . | . | . | .
C=CCn1c(NS(=O)(=O)c2ccccc2)c(S(=O)(=O)c2ccc(C)cc2)c2nc3ccccc3nc21 | 2µM | 39.8µM | 3.55µM | . | . | .
COc1cccc(NC(=O)COC(=O)CNC(=O)C2CCCCC2)c1 | .[2.33 µM] | / | . | . | . | .
NC(=S)C1COc2ccccc2O1 (stereo not drawn) | 45µM | . | . | . | . | .
O=C(c1ccccc1Oc1ccc([N+](=O)[O-])cc1)N1CCOCC1 | . | . | / | . | . | .
COc1ccc(C(=O)N/N=C/c2ccc(N3CCOCC3)s2)cc1OC | .[12.7 µM] | / | . | . | . | .
CC1=NN(c2ccc(Cl)c(C(=O)O)c2)C(=O)C1 | 50µM | . | ? | 56µM | . | .
Cc1cc(C)c(NC(=O)CSc2nc3c([nH]c4ccccc43)c(=O)n2C)c(C)c1 | . | / | / | . | . | .
Cn1c(=O)c2[nH]c(-c3ccccc3)nc2n(C)c1=O | . | . | . | / | / | .
CCc1ccc(OCc2nc(-c3ccc(OC)c(OC)c3)no2)c(Br)c1 | . | / | / | . | . | .
CCc1ccc(NC(=O)C2CCC(CNS(=O)(=O)c3ccc4c(c3)C(C)(C)C(=O)N4C)CC2)cc1 (stereo not drawn) | . | / | / | . | . | .
SMILES | G9a block | Sfp PPTase inh | L3MBTL1 inh | JMJD2A Tudor inh | HP1b chromo inh | BAZ2B block
CCN(CC)c1ccc(/C=N/N2CCN(Cc3ccc(C)cc3C)CC2)c(O)c1 | ? | . | . | 22µM | 20µM | 10µM
Cc1ccc(S(=O)(=O)c2nc(S(C)(=O)=O)sc2N2CCC(C)CC2)cc1 | 35.5µM | . | / | . | . | .
Oc1ccccc1/C=N/NC(=S)NC1CC2C=CC1C2 (stereo not drawn) | ? | . | ? | 45µM | . | 28µM
Cc1cc(C)cc(N(C(C)C(=O)N2CCCC2)S(C)(=O)=O)c1 (stereo not drawn) | . | . | . | . | . | .
CCn1nc(NS(=O)(=O)c2ccc([N+](=O)[O-])cc2)c2cc3cccc(C)c3nc21 | 18µM | . | / | ? | . | ?
CC(NC(=O)C1CCCN1S(=O)(=O)c1ccc2c(c1)n(C)c(=O)c(=O)n2C)c1ccccc1 (stereo not drawn) | / | . | . | . | . | .
CCN(CC)CCNC(=O)c1ccc(NC(=O)c2cc(-c3ccco3)nc3ccccc23)cc1 | 31.6µM | ? | / | ? | . | 31.6µM
CC(C)(C)c1ccc(S(=O)(=O)/C=C\C#N)cc1 | / | 44.7µM | / | / | / | /
Cc1ccc(S(=O)(=O)NCCCCCC(=O)Nc2nccs2)cc1 | 11.2µM | . | . | ? | . | 79.4µM
CCn1c(C)cc(=S)c2ccccc21 | 3.16µM | ? | . | . | . | .
CCOC(=O)c1ccc(S(=O)(=O)NCC(c2ccc(N(C)C)cc2)c2c[nH]c3ccccc23)cc1 (stereo not drawn) | ? | . | ? | 11µM | 32µM | 10µM
CCN(CC)CCC(C)OC(c1ccccc1)c1ccccc1 (stereo not drawn) | ? | . | / | 25µM | . | .
CCOc1ccc(NC(=O)CN(C)C(=O)c2ccc(C)o2)cc1OCC | . | . | / | . | . | .
COc1ccc(N2CC(C(=O)N[C@@H](C)C(=O)N[C@H](CO)c3ccccc3)CC2=O)cc1 (stereo partly drawn) | 5.6µM | . | . | . | . | .
CCN(Cc1ccccc1)c1ccc(/C=N/N=C(N)N)cc1 | ? | ? | . | 35µM | ? | ?
Cc1cc(C)nc(NCC(O)CNc2ccccc2Cl)n1 (stereo not drawn) | 7.08µM | . | .[11.4 µM] | 56.2µM | . | .
COC(=O)Cc1c(C)nc2nc(-c3ccco3)[nH]n2c1=O | ? | 56µM | . | . | . | .
COc1ccc(N2CCN(CCCNC(=O)c3c(C)nn(-c4ccc(F)cc4)c3-n3cccc3)CC2)cc1 | 4.5µM | / | / | ? | . | 50µM
COc1ccc2cc(C(=O)NCc3ccccc3)c(=O)oc2c1 | / | . | / | . | . | .
CC(OC(=O)/C=C/c1ccc(Br)cc1)C(=O)N1CCOCC1 (stereo not drawn) | . | / | . | . | . | .
Cc1ccc2sc(-c3ccc(NC(=O)/C=C\C(=O)O)cc3)nc2c1 | 50.1µM | . | / | . | . | /
COc1ccccc1NCc1cccn1-c1nnc(N2CCCCCC2)s1 | ? | / | / | 45µM | . | .
Cc1ccc(Nc2c(-c3cccc(Cl)c3)nc3cccc(C)n23)cc1 | ? | / | / | ? | . | ?
O=C(COc1ccccc1)Nc1nnc(S(=O)(=O)N2CCCC2)s1 | 8.91µM | . | / | ? | . | ?
COCCn1c(=O)c(-c2ccccc2)nc2cnc(Nc3cccc(OC)c3)nc21 | .[0.501 µM] | . | / | / | / | /
C[C@@H](C(=O)Nc1ccc2ccccc2c1)[C@H]1C[C@]1(C)[C@H](NC(=O)c1ccccc1)c1ccccc1 | / | . | / | / | / | /
